Shown are actives, neighbours in structure and some others; about 32% of the full set was active somewhere.
PostGolgi ctrl – growth of the yeast control strain, post-Golgi counter-screen; efflux-deficient yeast background strain, growth absorbance A615, 16 h; inhibition, % at 10 µM; actives 5% (n = 98,000)
CYP2C9 act – increases human cytochrome P450 2C9 activity | recombinant CYP2C9, luciferin-H conversion, luminescence; stronger effect = higher value; factor 1 = untreated enzyme, 0 = blocked | P11712 | activation factor at 5 µM | actives 1.4% (n = 96,000);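 active means activation factor of 2 or more for CYP2C9 at a 5 µM dose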
Target sequence (P11712 whole entry, looked up): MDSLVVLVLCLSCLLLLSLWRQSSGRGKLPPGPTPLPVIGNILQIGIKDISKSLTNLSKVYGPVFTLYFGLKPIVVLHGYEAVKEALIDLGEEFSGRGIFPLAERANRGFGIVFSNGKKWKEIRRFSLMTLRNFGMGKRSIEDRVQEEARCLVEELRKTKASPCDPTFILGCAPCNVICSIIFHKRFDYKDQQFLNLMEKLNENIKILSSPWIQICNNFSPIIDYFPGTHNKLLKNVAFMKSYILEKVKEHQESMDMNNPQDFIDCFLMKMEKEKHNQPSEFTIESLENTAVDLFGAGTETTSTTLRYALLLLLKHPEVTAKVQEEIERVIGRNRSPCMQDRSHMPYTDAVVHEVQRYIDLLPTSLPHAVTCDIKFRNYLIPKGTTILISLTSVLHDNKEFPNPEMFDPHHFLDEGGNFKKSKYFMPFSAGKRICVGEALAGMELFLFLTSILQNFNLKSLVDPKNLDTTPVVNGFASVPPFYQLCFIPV
PostGolgi yeast – growth inhibition of a yeast mutant, post-Golgi transport screen. actives 0.9% (n = 98,000). post-Golgi transport phenotypic cell assay. inhibition, % at 10 µM;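 further: yeast cells grown in 1536-well plates; yeast grown about 18 h at 30C before absorbance read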
CYP2C19 act – increases human CYP2C19 enzyme activity. activation factor at 5 µM. recombinant CYP2C19, luciferin-H EGE luminescence; stronger effect = higher value; 0 = fully inhibited enzyme, 1 = untreated enzyme. 96,000 tested, under 10 active. AID 1025;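 active means activation factor of at least 2 at 5 µM in the primary screen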
CYP2C9 inh – human CYP2C9 inhibition. P11712. CYP2C9 Supersomes, luciferin-H conversion, luminescence. inhibition, % at 5 µM. actives 20% (n = 96,000). AID 777;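 active means blocking of liver enzyme CYP2C9 beyond about 50% at 5 µM, limit read from the data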
CYP2C19 inhib – human CYP2C19 inhibition | AID 778 | CYP2C19 Supersomes, luciferin-H EGE luminescence, 30 min | inhibition, % at 5 µM | P33261 | actives 21% (n = 96,000);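 active means CYP2C19 inhibition above a set limit at 5 µM in the primary screen, cut at about 50% in these data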
Large screens that a line does not name were inactive. Unless noted, no stated cut-off is given here; in the data, active means inhibition above about 30%; inactive means the rest.

Nc1ccc2oc(=O)c3ccccc3c2c1	CYP2C19 inhib 59
Cc1cccc(-c2nsc(SCC(=O)NCc3ccco3)n2)c1	CYP2C9 inh 68
COc1ccc(OC)c2[nH]c(=O)c(CCNS(=O)(=O)c3ccc(C)cc3)cc12	CYP2C9 inh 68
CC(Cc1ccccc1)NC(=O)C1CCCNC1=O (centres undefined)	none
Cc1ccc(S(=O)(=O)N2CCCN(S(=O)(=O)C3CCS(=O)(=O)C3)CC2)cc1 (centres undefined)	none
O=C(c1ccccc1)C1CCc2occc2C1=O (centres undefined)	none
O=C1CCc2cc(S(=O)(=O)NC(Cc3ccccc3)C(=O)NC3CCCC3)ccc2N1 (centres undefined)	none
CC(=O)CCc1ccc(OCCCCn2cncn2)cc1	none
CCOc1cc(/C=N/n2cnnc2)cc(Br)c1O	none
CCOC(=O)Cc1nnc(NC(=O)CSc2nnc3c4ccccc4n(C)c3n2)s1	CYP2C9 inh 92, CYP2C19 inhib 96
Cc1nc(C(=O)Nc2ccc(Cl)cc2Cl)nn1-c1cc(OC(C)C)c(Cl)cc1Cl	CYP2C9 inh 58
CCOC(=O)C1CCN(C(=O)CCc2ccccc2)CC1	CYP2C19 inhib 71
Cc1noc(C)c1CN1C(=O)NC2(CCCCCCC2)C1=O	CYP2C19 inhib 61
O=C(CSCc1ccccc1)N1CCN(c2cccc(C(F)(F)F)c2)CC1	CYP2C9 inh 93, CYP2C19 inhib 86
CCN1C(=O)C2C(C1=O)N1C(c3ccccc3)C3C(=O)N(CC)C(=O)C3N1C2c1ccccc1 (centres undefined)	none
O=C1NC(=O)C2C1C(c1ccccc1)N1C3C(=O)NC(=O)C3C(c3ccccc3)N21 (centres undefined)	none
Cc1ccc(-c2nn3c(C)nnc3c3ccccc23)cc1S(=O)(=O)NC(C)c1ccccc1 (centres undefined)	CYP2C9 inh 73, CYP2C19 inhib 50
Cc1ccc(C)c2[nH]c(=O)c(C(c3nnnn3C3CCCC3)N3CCOCC3)cc12 (centres undefined)	none
CCOC(=O)CNc1c(N2CCN(c3ccccn3)CC2)c(=O)c1=O	none
O=C(Cn1c(=O)sc2ccccc21)Nc1ccc(S(=O)(=O)N2CCCC2)cc1	CYP2C9 inh 98, CYP2C19 inhib 80
O=S(=O)(NCc1ccccc1)c1cccc(S(=O)(=O)N2CCOCC2)c1	CYP2C19 inhib 64
Cc1cccc(S(=O)(=O)C(C#N)c2nc3ccccc3nc2N2CCCC2)c1 (centres undefined)	none
COc1nc(N)c(S(=O)(=O)c2ccc(C)cc2)cc1C#N	CYP2C9 inh 53, CYP2C19 inhib 53
COCCCn1c(SCc2cccc(C(F)(F)F)c2)nc2cc(OC)c(OC)cc2c1=N	PostGolgi ctrl 42, CYP2C9 inh 82
CCCCc1c(O)nc(SCCN(C)C)n(-c2ccccc2)c1=O	none
COc1cccc(CN2CCN(c3ncccn3)CC2)c1	CYP2C19 inhib 56
O=c1[nH]ncn1-c1cccc(C(F)(F)F)c1	none
O=C1c2ccccc2NC(c2ccco2)N1O (centres undefined)	none
CN1C(=O)c2cccc(NC(=O)CCc3ccccc3)c2C1=O	CYP2C9 inh 62, CYP2C19 inhib 70
O=C(NCc1ccco1)c1cc(S(=O)(=O)N2CCCc3ccccc32)ccc1Cl	CYP2C19 inhib 81
O=C(O)CCC(=O)N1CCc2cc(S(=O)(=O)N3CCC(Cc4ccccc4)CC3)ccc21	none (no result: PostGolgi ctrl)
CC(=O)Nc1cc2c(cc1NC(=O)Cn1nc(-c3ccc4c(c3)OCCO4)ccc1=O)OCCO2	CYP2C19 inhib 55.0
CCC(=O)OCc1c(C(F)(F)F)nn(C)c1Sc1ccc(F)cc1	CYP2C19 inhib 61.1
CCc1nc(SCC(=O)NCCc2ccc(OC)c(OC)c2)c2c(=O)n(C)c(=O)n(C)c2n1	none
COc1ccc(-c2nc(N)n[nH]2)cc1OC	none
O=C(O)CCCC(=O)NCCc1ccncc1	none
CCC(=O)Nc1cc(C(F)(F)F)ccc1N1CCOCC1	none
C=CCc1cccc2cc(C(=O)N(CC)CC)c(=O)oc12	CYP2C9 act 2.2
COCCCn1c(SCC(=O)Nc2cccc(C(=O)OC)c2)nnc1-c1ccncc1	CYP2C9 inh 79.4, CYP2C19 inhib 81.3
Cc1csc(=N)n1CC(=O)N1CCc2ccccc21	none
CCn1c(=O)cc(SCC(=O)NCCN2CCN(Cc3ccccc3)CC2)c2ccccc21	PostGolgi ctrl 34
CC(Oc1ccc2c(-c3ccccc3)cc(=O)oc2c1)C(=O)O (centres undefined)	CYP2C9 inh 74
CCC1CCCCN1C(=O)CCCOc1ccccc1 (centres undefined)	CYP2C19 inhib 50.1
NC(=O)CC1SC(N)=NC1=O (centres undefined)	none

Source: PubChem (several laboratories)
